Bioassay records from PubChem.
Many of the other results were omitted from the sample, so hits are more common in it than they were.
Pf Dd2 growth – blocks in vitro growth of P. falciparum Dd2. AID 1347417. Potency, µM (titrated, usually from 28.9 µM), for inactives: at the highest dose activity, negative = inhibition, hits mostly inhibitors. actives 4.3% (n = 120,000). P. falciparum Dd2 growth, SYBR Green, 72 h; active = well fitted inhibition curve with a large enough effect;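 also: plate controls were DMSO vehicle for no effect and reference drug for full effect; nearly all actives have a fitted effect of over 65% in size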
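Infected erythrocytes (Dd2, 0.3% parasitemia, 2.5% hematocrit final) are added to compound in RPMI-1640/Albumax II medium, grown 72 h at 37C in low oxygen, then lysed with saponin/Triton-X containing SYBR Green and read by fluorescence.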
Starred values were filed as active, the others as inactive; i = inactive; [ ] = dose if it differs, or a comment. Potency is read from the fitted curve at half-maximal effect.

SMILES | Pf Dd2 growth
Cc1noc(C)c1CC(=O)NCC1CCN(c2cc(-c3ccccc3)[nH]n2)CC1 | i
O=C(NCCn1ccn2nc(-c3ccc(F)cc3)cc2c1=O)c1ccc2c(c1)OCO2 | i
Cc1cccc(C(=O)N2CCCN(Cc3ccncc3)C(c3ccccc3)CC(=O)NCC2)c1 (stereo not given) | 2.2µM*
O=C(CC1CCN(C(=O)c2cc(F)ccc2F)C1)NC1CC1 (stereo not given) | 28%
O=C(C1CCC1)N1CCC(C(=O)N2CC(Oc3ccccc3)C2)CC1 | 6%
CS(=O)(=O)N1CCC(C2CCN(C(=O)c3ccn[nH]3)C2)CC1 (stereo not given) | 4%
Cc1ccc(S(=O)(=O)c2nnn3c2nc(N2CCCC2)c2sccc23)cc1C | -5%
O=C(c1ccc2ncccc2c1)N1CC2CC(C1)[C@H]1CCCC(=O)N1C2 (stereo not given in full) | 6%
Cc1cnc(C2CC2)n1C1CCN(C(=O)NC(C)C)CC1 | -14%
Cc1ccc(NC(=O)Cn2ccn3nc(-c4ccccc4)c(CO)c3c2=O)c(C)c1 | i
COc1ccc(NC(=O)NCc2c(-n3cccc3)sc3c2CCCC3)c(OC)c1 | 9%
COc1cccc(-c2ccc(NC(=O)C3CCCN(Cc4cc(C(C)C)n[nH]4)C3)cc2)c1 (stereo not given) | 11µM*
O=C(c1ccc(F)cc1F)N1CCC(n2cnnc2C2CC2)CC1 | 12%
COc1ccccc1C(=O)Nc1nc2n(n1)C(c1ccc(F)cc1)C=C(c1ccc(Cl)cc1)N2 (stereo not given) | 4.5µM*
COC(=O)c1ccc(OCC2c3cc(OC)c(OC)cc3CCN2C(=O)c2ccccc2C)cc1 (stereo not given) | 11µM*
COc1ccc(NC(=O)Cn2c(-c3ccc(F)cc3)nc(C)c(CCO)c2=O)cc1Cl | -24%
COCCn1ncc(N2CCC(NC(=O)c3ccc(C)cc3C)CC2)cc1=O | i
COCCN1C(=O)CCC2(C(=O)NCCc3c[nH]c4ccccc34)CCCC=C12 (stereo not given) | -19%
O=C(NCC1(COc2cnccn2)C[C@@H](O)[C@@H](O)C1)C1CC1 (stereo not given in full) | 9%[44.1 µM]
Cc1cccc(-n2c(=O)c3c(cc(C)n3C)n(CC(=O)Nc3c(C)cccc3C)c2=O)c1 | 59%
O=C(c1ccc(Cn2ccnc2)o1)N1CCCn2nc(CO)cc2C1 | -14%
CC1CCCCN1CCCNC(=O)Cn1ncc2c3ccccc3n(Cc3ccccc3F)c2c1=O (stereo not given) | 5µM*
CC(=O)N1CCC(N[C@H]2C[C@@H](Cc3cc(CN(C)Cc4ccccc4)on3)C2(C)C)CC1 | -26%
O=C1NCCCCCN(C(=O)c2cccs2)[C@H]2CCCC[C@@H]12 | 2%
Cc1cc(C)cc(NC(=O)N2CCCC2c2nncn2C2CCCC2)c1 (stereo not given) | -8%
SMILES | Pf Dd2 growth
COc1ccc(Cn2c(C3CCN(C(=O)Cc4cccs4)CC3)n[nH]c2=O)cc1 | 19%
CC(C)c1nc2c(c(-c3ccc(Cl)cc3)n1)CCN(Cc1cccnc1)CC2 | 11µM*
O=C([C@@H]1C[C@H](c2ccc(F)cc2)N(Cc2ccccc2Cl)C1)N1CCOCC1 | i
CCc1ccc(C(=O)N2CCC(Cc3nc(-c4ccc(F)cc4)no3)CC2)cc1 | i
COCc1nc(CCNS(=O)(=O)c2ccc(OC)cc2)no1 | 64%
CCNC(=O)N1Cc2[nH]cnc2C[C@H]1c1nc(-c2ccc(OC(F)(F)F)cc2)no1 | i
O=C(Cn1cccc1-c1nc(-c2ccc(F)cc2)no1)Nc1ccc(Cl)cc1 | 144%
CCOC(=O)c1c(NC(=O)COc2ccccc2)sc(C(C)=O)c1C | 15%
Cc1cc(C[C@@H]2COC[C@@H]2NC(=O)CCc2nc(-c3ccco3)no2)on1 | -5%
Cn1ncc(N2CCC(NC(=O)CCC3CCCC3)CC2)cc1=O | -13%
COc1ccc(C2C(C(=O)Nc3ccccc3)=C(C)Nc3nc(SCC(=O)c4ccc(C)cc4)nn32)cc1 (stereo not given) | 30%
Cc1cc(C)cc(NC(=O)Cn2cc(C(=O)c3ccncc3)c(=O)c3cc(C)c(C)cc32)c1 | -24%
O=C(NCCc1ccccc1)C1c2ccccc2C(=O)N(Cc2ccccc2)C12CCCC2 (stereo not given) | i
CC1(c2ccccc2)N(Cc2ccccc2F)C(=O)OC12CCN(C(=O)c1cnccn1)CC2 (stereo not given) | i
COc1ccc(CN2CCCC(CO)(CC3CC3)C2)c(F)c1 (stereo not given) | 13µM*
Cc1ccc(Cn2cc(-c3ccncc3)cc2C(=O)NCC2CC2)cc1 | 11µM*
Cc1noc(C)c1CC(=O)N1CCC(OCCOc2ccc(F)cc2)CC1 | 37%
COCCn1cc(CN2CCc3ccccc3C2)ccc1=O | i
Cc1cccc(C2C=C(c3ccc(C)c(C)c3)Nc3nnnn32)c1 (stereo not given) | 11µM*
Cc1cccc(OCC2(CNC(=O)c3cnccn3)C[C@@H](O)[C@@H](O)C2)n1 (stereo not given in full) | -20%[44.1 µM]
CC(=O)N1CCCN(Cc2nnc(C(=O)N3CCC[C@@H]3c3cccc(F)c3)n2-c2ccccc2)CC1 | -9%
Cc1ccc(Cn2c(=O)n(Cc3ccco3)c(=O)c3sc4ccccc4c32)cc1 | 42%
COc1ccc(C(=O)N2CCN(C(=O)COc3ccccc3)CC2)cc1OC | 12%
COc1ccc(N2CCN(C(=O)COc3ccc(-c4nnc5n4CCCC5)cc3)CC2)cc1 | 0.71µM*
Cc1ccc(NC(=O)c2c(NC(=O)c3ccccc3)sc3c2CCC3)cc1 | i
SMILES | Pf Dd2 growth
Cc1nnc2n1CCC(N(C)C(=O)NCc1ccco1)CC2 (stereo not given) | -24%
O=C(Nc1nc2ccc(F)cc2s1)c1nc(S(=O)(=O)Cc2ccccc2F)ncc1Cl | 77%
Cc1c(-c2ccc(Cl)cc2)c(=O)oc2ccc(OC(=O)N3CCOCC3)cc12 | i
COCCCNc1nc(-c2c(C)noc2C)cc2cc(CN(C)C)oc12 | i
O=C(NCc1ccccc1)C1COC2(CCN(C(=O)c3ccccc3F)CC2)N1C(=O)c1ccco1 (stereo not given) | -28%
Cc1ccc(-c2cc3c(=O)n(CCNC(=O)c4ccccc4F)ccn3n2)cc1C | i
Cc1ccc(-c2nnc(C3CN(C(=O)c4ccnn4C)CC34CCOCC4)o2)cc1 (stereo not given) | i
CCOC(=O)C1(Cc2ccccc2F)CCCN(C(=O)CCN2CCCCC2=O)C1 (stereo not given) | -20%
Cc1cnc(C(=O)N2CCC(Cc3ccc(C(N)=O)cc3)CC2)cn1 | 30%
Cc1cccc(CN(C(=O)c2ccco2)c2ccc(CC(=O)N(C)Cc3ccccc3)cc2)c1 | -16%
COc1cc2c(cc1OC)C(COc1ccc3c(C)cc(=O)oc3c1)N(C(=O)c1ccc(C)cc1)CC2 (stereo not given) | 11µM*
CC1CCN(S(=O)(=O)c2ccc3nc(NCc4ccc(N(C)C)cc4)ccc3c2)CC1 | 11µM*
Fc1ccc2nc([C@H]3CCN(Cc4ncc[nH]4)C3)[nH]c2c1 | i
O=C(NCCc1ccccc1)c1ccc2c(c1)OCCN(c1ccccc1)C2 | 10µM*
CC(C)CCN(C)Cc1ccccc1C(F)(F)F | -14%[44.1 µM]
